Values without a mark were called inactive.
Tested on: Vero E6 infected with SARS-CoV-2
Test: inhibition of SARS-CoV-2 cytopathic effect; higher = more antiviral protection, active = above 15
Conditions: 48 h

## Cc1cn(-c2cc(NC(=O)c3ccc(C)c(Nc4nccc(-c5cccnc5)n4)c3)cc(C(F)(F)F)c2)cn1 [nilotinib]
1 nM
  inhibition of SARS-CoV-2 cytopathic effect: 3.96%
8.33 nM
  inhibition of SARS-CoV-2 cytopathic effect: 3.56%
100 nM
  inhibition of SARS-CoV-2 cytopathic effect: 3.11%
833.33 nM
  inhibition of SARS-CoV-2 cytopathic effect: 5.24%
10000 nM
  inhibition of SARS-CoV-2 cytopathic effect: 6.03%

## c1ccc(COCCCc2c[nH]cn2)cc1 [proxyfan]
1 nM
  inhibition of SARS-CoV-2 cytopathic effect: -1.62%
8.33 nM
  inhibition of SARS-CoV-2 cytopathic effect: -1.11%
100 nM
  inhibition of SARS-CoV-2 cytopathic effect: -0.96%
833.33 nM
  inhibition of SARS-CoV-2 cytopathic effect: 0.04%
10000 nM
  inhibition of SARS-CoV-2 cytopathic effect: -3.35%

## CC(C)=CCc1c(O)cc(O)c2c(=O)c(O)c(-c3ccc(C(F)(F)F)cc3)oc12
1 nM
  inhibition of SARS-CoV-2 cytopathic effect: 2.04%
8.33 nM
  inhibition of SARS-CoV-2 cytopathic effect: 1.52%
100 nM
  inhibition of SARS-CoV-2 cytopathic effect: 3.93%
833.33 nM
  inhibition of SARS-CoV-2 cytopathic effect: 2.83%
10000 nM
  inhibition of SARS-CoV-2 cytopathic effect: 2.95%

## COc1cc(N)c(Cl)cc1C(=O)OCCCN1CCCCC1
1 nM
  inhibition of SARS-CoV-2 cytopathic effect: 3.12%
8.33 nM
  inhibition of SARS-CoV-2 cytopathic effect: -0.29%
100 nM
  inhibition of SARS-CoV-2 cytopathic effect: 3.25%
833.33 nM
  inhibition of SARS-CoV-2 cytopathic effect: 4.22%
10000 nM
  inhibition of SARS-CoV-2 cytopathic effect: 1.72%

## CC1(C)S[C@@H]2[C@H](NC(=O)[C@H](N)c3ccc(O)cc3)C(=O)N2[C@H]1C(=O)O [amoxicillin]
1 nM
  inhibition of SARS-CoV-2 cytopathic effect: -2.41%
8.33 nM
  inhibition of SARS-CoV-2 cytopathic effect: -1%
100 nM
  inhibition of SARS-CoV-2 cytopathic effect: -0.76%
833.33 nM
  inhibition of SARS-CoV-2 cytopathic effect: -0.16%
10000 nM
  inhibition of SARS-CoV-2 cytopathic effect: -2.88%

## CC(C)(C)c1ccc(O)cc1 [4-tert-butylphenol]
1 nM
  inhibition of SARS-CoV-2 cytopathic effect: -0.71%
8.33 nM
  inhibition of SARS-CoV-2 cytopathic effect: 1.9%
100 nM
  inhibition of SARS-CoV-2 cytopathic effect: -1.66%
833.33 nM
  inhibition of SARS-CoV-2 cytopathic effect: 2.45%
10000 nM
  inhibition of SARS-CoV-2 cytopathic effect: 2.59%

## CCNC(=O)C#Cc1ccc2c(C(=Nc3ccc(CN(C)C)cc3)c3ccccc3)c(O)[nH]c2c1
1 nM
  inhibition of SARS-CoV-2 cytopathic effect: 0.51%
8.33 nM
  inhibition of SARS-CoV-2 cytopathic effect: -0.81%
100 nM
  inhibition of SARS-CoV-2 cytopathic effect: -4.45%
833.33 nM
  inhibition of SARS-CoV-2 cytopathic effect: -15.2%
10000 nM
  inhibition of SARS-CoV-2 cytopathic effect: -20.6%

## COc1cc2c(NC3CCN(C(C)C)CC3)nc(C3CCCCC3)nc2cc1OCCCN1CCCC1
1 nM
  inhibition of SARS-CoV-2 cytopathic effect: 0.58%
8.33 nM
  inhibition of SARS-CoV-2 cytopathic effect: -2.43%
100 nM
  inhibition of SARS-CoV-2 cytopathic effect: -1.38%
833.33 nM
  inhibition of SARS-CoV-2 cytopathic effect: -2.98%
10000 nM
  inhibition of SARS-CoV-2 cytopathic effect: 59.6% (active)

## Nc1ncnc2c1ncn2[C@@H]1O[C@H](COP(=O)(O)OP(=O)(O)OP(=O)(O)OP(=O)(O)OC[C@H]2O[C@@H](n3cnc4c(N)ncnc43)[C@H](O)[C@@H]2O)[C@@H](O)[C@H]1O [diadenosine-tetraphosphate]
1 nM
  inhibition of SARS-CoV-2 cytopathic effect: 1.69%
8.33 nM
  inhibition of SARS-CoV-2 cytopathic effect: 0.56%
100 nM
  inhibition of SARS-CoV-2 cytopathic effect: 0.34%
833.33 nM
  inhibition of SARS-CoV-2 cytopathic effect: 1.06%
10000 nM
  inhibition of SARS-CoV-2 cytopathic effect: -1.97%

## c1ccc2sc(SN3CCOCC3)nc2c1 [N-oxydiethylenebenzothiazole-2-sulfenamide]
1 nM
  inhibition of SARS-CoV-2 cytopathic effect: -2.53%
8.33 nM
  inhibition of SARS-CoV-2 cytopathic effect: -1.68%
100 nM
  inhibition of SARS-CoV-2 cytopathic effect: -1.37%
833.33 nM
  inhibition of SARS-CoV-2 cytopathic effect: 0.03%
10000 nM
  inhibition of SARS-CoV-2 cytopathic effect: -1.24%

## Cc1nc2ccccn2c(=O)c1CCN1CCC(C(=O)c2ccc(F)cc2)CC1 [pirenperone]
1 nM
  inhibition of SARS-CoV-2 cytopathic effect: 1.65%
8.33 nM
  inhibition of SARS-CoV-2 cytopathic effect: 1.73%
100 nM
  inhibition of SARS-CoV-2 cytopathic effect: -0.8%
833.33 nM
  inhibition of SARS-CoV-2 cytopathic effect: 1.4%
10000 nM
  inhibition of SARS-CoV-2 cytopathic effect: 0.69%

## CC(C)CNc1nc(-c2cccc3ncccc23)cn2c(-c3ccc(C(=O)NC4CC4)cc3)cnc12
1 nM
  inhibition of SARS-CoV-2 cytopathic effect: -3.61%
8.33 nM
  inhibition of SARS-CoV-2 cytopathic effect: -1.58%
100 nM
  inhibition of SARS-CoV-2 cytopathic effect: 1.09%
833.33 nM
  inhibition of SARS-CoV-2 cytopathic effect: -6.07%
10000 nM
  inhibition of SARS-CoV-2 cytopathic effect: -3.69%

## O=C1C(Cl)=C(NCCN2CCOCC2)C(=O)c2ncccc21
1 nM
  inhibition of SARS-CoV-2 cytopathic effect: -0.37%
8.33 nM
  inhibition of SARS-CoV-2 cytopathic effect: 1.19%
100 nM
  inhibition of SARS-CoV-2 cytopathic effect: 1.71%
833.33 nM
  inhibition of SARS-CoV-2 cytopathic effect: 6%
10000 nM
  inhibition of SARS-CoV-2 cytopathic effect: -17.2%

## c1ccc2c(c1)sc1ccccc12 [dibenzothiophene]
1 nM
  inhibition of SARS-CoV-2 cytopathic effect: -0.91%
8.33 nM
  inhibition of SARS-CoV-2 cytopathic effect: 1.31%
100 nM
  inhibition of SARS-CoV-2 cytopathic effect: 0.34%
833.33 nM
  inhibition of SARS-CoV-2 cytopathic effect: 0.07%
10000 nM
  inhibition of SARS-CoV-2 cytopathic effect: 0.68%

## CCN1C[C@H](C)n2c(c(O)c3c(=O)n(Cc4ccc(F)c(Cl)c4)nc(C(=O)NC)c32)C1=O
1 nM
  inhibition of SARS-CoV-2 cytopathic effect: -0.8%
8.33 nM
  inhibition of SARS-CoV-2 cytopathic effect: 0.13%
100 nM
  inhibition of SARS-CoV-2 cytopathic effect: -1.06%
833.33 nM
  inhibition of SARS-CoV-2 cytopathic effect: 0.69%
10000 nM
  inhibition of SARS-CoV-2 cytopathic effect: -2.34%

## CC(C)C(N)=O [isobutyramide]
1 nM
  inhibition of SARS-CoV-2 cytopathic effect: 4.35%
8.33 nM
  inhibition of SARS-CoV-2 cytopathic effect: 1.02%
100 nM
  inhibition of SARS-CoV-2 cytopathic effect: 2.22%
833.33 nM
  inhibition of SARS-CoV-2 cytopathic effect: 2.44%
10000 nM
  inhibition of SARS-CoV-2 cytopathic effect: 0.68%

## O=C(O)CCc1ccc(NCc2cccc3c2CCCN3CCOc2ccccc2)cc1F
1 nM
  inhibition of SARS-CoV-2 cytopathic effect: 2.94%
8.33 nM
  inhibition of SARS-CoV-2 cytopathic effect: 4.34%
100 nM
  inhibition of SARS-CoV-2 cytopathic effect: -0.81%
833.33 nM
  inhibition of SARS-CoV-2 cytopathic effect: 1.53%
10000 nM
  inhibition of SARS-CoV-2 cytopathic effect: 0.9%

## Cc1c(O)c(=O)n(-c2ccccc2)n1C [4-hydroxy-phenazone]
1 nM
  inhibition of SARS-CoV-2 cytopathic effect: -1.11%
8.33 nM
  inhibition of SARS-CoV-2 cytopathic effect: 0.39%
100 nM
  inhibition of SARS-CoV-2 cytopathic effect: 4.58%
833.33 nM
  inhibition of SARS-CoV-2 cytopathic effect: -1.8%
10000 nM
  inhibition of SARS-CoV-2 cytopathic effect: -2.04%
